Laboratory results from PubChem BioAssay.
“And” between values parts separate entries of the source, which are not always exact repeats. Identical values can stand only once. The source made the active and inactive calls.

How the values were obtained:
[1] = A549 cell viability effects, profiling panel, calcein-AM fluorescence, 48 h, basal (AID 1162); conditions: higher = more signal
[2] = adipocyte viability effects, profiling panel, cell-based, 3T3-L1 adipocytes, calcein-AM fluorescence, 48 h, basal (AID 1163); conditions: 3T3-L1 adipocytes viability, higher = more signal
[3] = HepG2 cell viability effects, profiling panel, calcein-AM fluorescence, 48 h, basal (AID 1164); conditions: higher = more signal
[4] = MM1S cell viability effects, profiling panel, calcein-AM fluorescence, 48 h, basal (AID 1165); conditions: higher = more signal;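 also: viability of MM1S multiple myeloma cells under basal unstimulated conditions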
[5] = basal RPMI8226 viability, no added stimulus, profiling panel, cell-based, calcein-AM fluorescence, 48 h, PK04 Diversity Set (AID 1166); conditions: RPMI8226 myeloma viability, higher = more signal;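 also: cells grown under basal conditions without added stimulus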
[6] = basal HepG2 mitochondrial membrane potential changes, profiling panel, cell-based, JC-1 fluorescence, 24 h, 100 nL compound (AID 1167); conditions: higher = more signal
[7] = basal 3T3-L1 adipocyte mitochondrial potential changes, profiling panel, cell-based, JC-1 fluorescence, 3T3-L1 adipocytes, 24 h, 100 nL compound (AID 1168); conditions: JC-1 mitochondrial fluorescence, higher = more signal, called active from +8 up or from −8 down
[8] = basal RPMI8226 mitochondrial membrane potential changes, profiling panel, cell-based, JC-1 fluorescence, 24 h, 100 nL compound (AID 1169); conditions: RPMI8226 myeloma, JC-1 mitochondrial potential fluorescence, higher = more signal
[9] = basal MM1S mitochondrial membrane potential changes, profiling panel, cell-based, JC-1 fluorescence, 24 h, 100 nL compound (AID 1170); conditions: higher = more signal
[10] = A549 lung cancer cell viability effects, profiling panel, resazurin fluorescence, 24 h, PK04 Diversity Set (AID 1171); conditions: higher = more signal, called active from +8 up or from −8 down
Also: test concentration not given here.

Structure (SMILES) | z-score [1] | z-score [2] | z-score [3] | z-score [4] | z-score [5] | z-score [6] | z-score [7] | z-score [8] | z-score [9] | z-score [10]
C=CCN(C(=O)C1N(CCCCCCO)C(=O)C2C(C(=O)O)C3C=CC21O3)c1ccc(OC)cc1 (stereo not given) | 1.37 and 0.282 | 0.743 and -0.0063 | -0.46 and 0.428 | 0.315 and -1.1 | 0.432 and 0.269 | 0.113 and -0.546 | 0.74 (inactive) and 0.861 (inactive) | -0.875 and -0.0778 | 1.02 and 1.2 | 1.09 (inactive) and 0.416 (inactive)
C=CCN(CCCCC)C(=O)C1N(c2ccc(CCO)cc2)C(=O)C2C(C(=O)O)C3C=CC21O3 (stereo not given) | -0.0277 and -0.611 | -0.0076 and 0.226 | -0.97 and 0.288 | 0.867 and 0.199 | -0.322 and -1.02 | -0.587 and -1.1 | -0.545 (inactive) and -0.407 (inactive) | 0.647 and 0.562 | 0.743 and 0.912 | -0.792 (inactive) and -0.842 (inactive)
CC(C)N1CC=CC23O[C@@H]4C=CCCOC(=O)C4[C@H]2C(=O)N(C(C)CO)[C@@H]3C1=O (stereo not given in full) | -0.507 and 0.287 | 1.61 and 1.45 | -0.658 and -0.153 | 1.24 and 0.914 | 0.264 and 0.678 | 0.534 and 0.979 | 1.21 (inactive) and 1.41 (inactive) | 0.0803 and 0.664 | 1.69 and 1.02 | 0.0618 (inactive) and 0.502 (inactive)
C=CCN(C(=O)C1N(c2ccc(CCO)cc2)C(=O)C2C(C(=O)O)C3C=CC21O3)c1ccc(OC)cc1 (stereo not given) | 0.414 and -0.783 | 0.432 and 0.014 | -0.535 and -0.905 | 1.02 and 1.1 | -0.0159 and 0.492 | -0.19 and -0.0346 | -0.246 (inactive) and -0.356 (inactive) | -0.0146 and 0.609 | -0.358 and 0.691 | -1.23 (inactive) and 0.468 (inactive)
CCCC[C@@H]1CN2[C@H](c3ccc(Br)cc3)[C@@H](C)CC[C@H]2C(=O)O1 | 1.03 and 0.449 | -1.1 and -0.272 | 0.155 and 0.493 | -1.36 and -0.797 | 0.969 and 0.24 | 0.134 and -1.42 | -0.299 (inactive) and -0.848 (inactive) | -0.187 and -0.361 | -1.19 and 1.26 | 0.301 (inactive) and 1.49 (inactive)
CN1C(=O)C2CC=C([C@H]3Oc4ccccc4S(=O)(=O)N4CCC[C@@H]34)CC2C1=O (stereo not given in full) | -0.657 and 0.15 | -0.109 and 0.323 | -0.926 and -0.369 | 0.49 and 0.288 | -0.177 and -0.215 | -0.649 and 0.00971 | 0.243 (inactive) and 0.347 (inactive) | 0.439 and 0.341 | 0.123 and -0.0296 | 0.0976 (inactive) and -0.125 (inactive)
CCOC(=O)c1ccc(NC(=O)O[C@H]2[C@H](OC(=O)Nc3ccccc3)[C@@H](OC(=O)Nc3ccccc3)[C@@H](OC)O[C@@H]2CO)cc1 | -1 and -2.09 | 1.79 and 1.14 | -1.92 and -2.54 | -1.83 and -2.21 | -1.56 and -2.49 | -1.05 and -0.323 | 2.13 (inactive) and 0.661 (inactive) | -0.464 and -0.37 | -0.447 and -0.575 | -3.35 (inactive) and -3.84 (inactive)
C=CCN(CCCCC)C(=O)C1N(CCCCCCO)C(=O)C2C(C(=O)O)C3C=CC21O3 (stereo not given) | -0.681 and -0.373 | -0.573 and -0.412 | 0.122 and 0.657 | 1.6 and 0.379 | 0.0447 and -0.164 | -0.649 and -0.526 | -0.2 (inactive) and 0.409 (inactive) | 0.15 and 0.0486 | 0.702 and -0.254 | -0.66 (inactive) and -0.379 (inactive)
C=CCN(C(=O)C1N(C(C)(C)CO)C(=O)C2C(C(=O)O)C3C=CC21O3)C(C)(C)C (stereo not given) | -0.209 and -0.173 | -0.72 and 0.343 | 0.384 and 0.816 | 0.676 and 0.647 | 0.0691 and 0.0574 | -0.896 and 0.142 | -0.308 (inactive) and 0.228 (inactive) | 0.669 and -0.287 | 0.88 and 0.351 | -0.777 (inactive) and -0.128 (inactive)
CCCNC(=O)OC[C@H]1O[C@H](CCON=C(C)CCN2CCc3nc(-c4ccccc4)c(-c4ccccc4)cc3C2)C=C[C@@H]1Oc1ccc(OC)cc1 | 1.18 | 0.723 | 0.27 | -0.893 | -0.794 | 4.79 | -1.65 (inactive) | 0.179 | 0.483 | 0.444 (inactive)
CC(C)=CCCC(C)=CCON=C1C[C@@H](O)[C@@H](O)[C@@H]2[C@@H]3C(=O)N([C@@H](C)c4ccccc4)C(=O)[C@@H]3CC[C@H]12 | 0.0319 | 0.2 | 0.446 | -2.88 | -0.0017 | 0.374 | 1.08 (inactive) | 0.0351 | -1.78 | -1.38 (inactive)
C=CCN(CCCC)C(=O)C(c1cccs1)N(C(=O)/C=C\C(=O)O)c1c(Cl)cccc1CO (stereo not given) | -0.163 and -0.667 | 0.441 and 0.526 | -0.934 and -0.809 | 1.43 and 1.51 | -0.097 and -0.435 | -0.25 and -0.417 | -0.96 (inactive) and 0.0799 (inactive) | 0.819 and 1.04 | -0.153 and -0.712 | -0.352 (inactive) and 0.397 (inactive)
CC(CO)N1C(=O)[C@@H]2C3C(=O)OCCC=C[C@H]3OC23C=CCN(c2ccc4ccccc4c2)C(=O)[C@@H]13 (stereo not given in full) | -0.288 and -0.0156 | 0.0371 and -0.217 | -0.463 and -0.565 | 0.0923 and 1.01 | -0.526 and -0.237 | -0.0969 and -0.0971 | -0.684 (inactive) and -1.28 (inactive) | -0.904 and 0.195 | 0.238 and 0.275 | -0.124 (inactive) and 0.0409 (inactive)
C=CCN(CCCCC)C(=O)C1N(CCOCCO)C(=O)C2C(C(=O)O)C3C=CC21O3 (stereo not given) | -0.178 and -0.126 | 0.21 and -0.603 | -0.499 and -0.87 | 0.226 and 1.03 | -0.361 and 0.133 | -0.562 and -0.928 | -0.279 (inactive) and -0.227 (inactive) | 0.252 and 0.715 | 0.377 and 0.103 | -0.529 (inactive) and -1.03 (inactive)
C=CCN(Cc1ccccc1)C(=O)C1N(c2c(Cl)cccc2CO)C(=O)C2C(C(=O)O)C3C=CC21O3 (stereo not given) | 1.45 and -0.228 | 0.38 and 0.802 | 1.07 and 0.0456 | 2.15 and 0.815 | 0.381 and -0.937 | 0.992 and -1.25 | 1.53 (inactive) and -0.0316 (inactive) | -0.817 and -0.0516 | 1.03 and 0.278 | 2.19 (inactive) and -0.851 (inactive)
CON(C)C(=O)c1nnc2c3ccccc3n(S(=O)(=O)c3ccc(C)cc3)c2n1 | 0.318 and 1.25 | 0.495 and -0.447 | -1.33 and -0.298 | 0.14 and 0.0315 | 0.496 and -0.588 | -1.61 and -1.52 | -0.301 (inactive) and -0.0202 (inactive) | 0.218 and 0.4 | -0.436 and -0.72 | 0.617 (inactive) and -0.146 (inactive)
Cc1ccc(S(=O)(=O)N[C@H]2COC(=O)[C@@H](Cc3ccccc3)NC(=O)[C@@H](C)COC(=O)CC=C[C@@H]2C)cc1 | 0.671 and -0.545 | -0.433 and 1.08 | 0.364 and -1.68 | -1.13 and 1.05 | -0.372 and -0.784 | 0.0571 and -0.176 | -0.517 (inactive) and -0.812 (inactive) | -0.259 and 0.107 | 0.242 and -1.28 | 0.0258 (inactive) and 0.392 (inactive)
C[C@@H]1CC[C@H]2C(=O)O[C@H](CN=[N+]=[N-])CN2[C@H]1c1ccc(Br)cc1 | -2.47 and 0.677 | -0.805 and -0.0793 | -2.75 and -0.113 | -3.4 and -0.0115 | -3.07 and 0.163 | -2.47 and 0.365 | -0.136 (inactive) and 0.265 (inactive) | -0.867 and 0.0245 | -1.02 and 0.242 | -0.854 (inactive) and 0.459 (inactive)
CO[C@@H]1COC(=O)CC=C[C@H](C)[C@@H](NS(=O)(=O)c2ccc(C)cc2)COC(=O)CC=C[C@@H]1C | 0.725 and -1.15 | -0.779 and -0.0305 | 0.515 and -1.42 | 0.317 and 0.286 | -0.0273 and 0.0878 | 0.651 and -0.353 | -0.162 (inactive) and -1.02 (inactive) | -0.235 and 0.237 | 0.654 and -0.385 | -0.512 (inactive) and 1.4 (inactive)
